Bioassay records from PubChem.
Y pestis TopoI – Yersinia pestis topoisomerase I inhibitors, primary screen, biochemical, cleavage product accumulation, plate reader, single point | AID 504884, 2011 | Y. pestis Topo-I cleavage product accumulation | DNA topoisomerase I (Yersinia pestis CO92) | 0.064% of 360,000 active | activity, % at 10 µM; in the data active = activity above about 50%, passing the limit was not always enough
FBA Mtb inh – Mtb FBA enzyme inhibitors, primary screen, biochemical, fluorescence, strain H37Rv; Fructose-bisphosphate aldolase (Mycobacterium tuberculosis (strain ATCC 25618 / H37Rv)), …; purified M. tuberculosis FBA, fluorescence read-out; inhibition, % at 1 µM; 2.3% of 360,000 active; AID 588726, 2011; in the data active = inhibition above about 27%;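 note: 0% = vehicle and 100% = reference inhibitor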
Target sequence (P9WQA3 whole entry, looked up): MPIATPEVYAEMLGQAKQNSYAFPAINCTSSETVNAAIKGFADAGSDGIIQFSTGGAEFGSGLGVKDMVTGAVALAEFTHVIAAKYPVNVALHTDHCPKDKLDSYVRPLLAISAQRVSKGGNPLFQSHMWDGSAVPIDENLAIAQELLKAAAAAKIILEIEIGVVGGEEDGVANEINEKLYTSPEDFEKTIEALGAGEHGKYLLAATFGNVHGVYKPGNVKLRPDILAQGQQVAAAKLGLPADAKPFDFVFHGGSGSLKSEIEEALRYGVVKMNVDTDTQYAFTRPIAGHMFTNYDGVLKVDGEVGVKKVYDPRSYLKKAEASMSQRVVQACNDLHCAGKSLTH
PrPC TRFRET – inhibitors of human cell surface prion protein PrPC, primary screen, cell-based, TR-FRET; Major prion protein (Homo sapiens), P04156; TR-FRET read-out; inhibition, % at 13.8 µM; 0.43% of 370,000 active; AID 720596, 2013; in the data active = inhibition above about 24%; note: 0% = median of the test wells and 100% = reference compound wells
TcdB GH inh – TcdB glycohydrolase inhibitors, primary screen, biochemical, single point, plate reader; TcdB glycohydrolase enzymatic assay; inhibition, % at 9.99 µM; 0.24% of 350,000 active; AID 652162, 2013; in the data active = inhibition above about 10%
GDH-TPI counter – GDH-TPI coupling enzyme inhibitors, primary screen, artefact control for M. tuberculosis FBA inhibitor project, biochemical, absorbance, full deck; GDH-TPI coupled enzyme counterscreen, NADH absorbance; inhibition, % at 4.8 µM; 1.2% of 360,000 active; AID 588335, 2011; in the data active = inhibition above about 30%;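 note: 0% = DMSO wells and 100% = wells lacking the enzyme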
* = called active by the depositor; nt = no result given; + = active, no number. In the library only some 3.2% were active in any assay of this set; here they are far more common.

SMILES | Y pestis TopoI | FBA Mtb inh | PrPC TRFRET | TcdB GH inh | GDH-TPI counter
CCC1(c2ccccc2)NC(=O)N(CC(=O)Nc2ccc3c(C)cc(=O)oc3c2)C1=O (stereo unspecified) | -4 | 198* | -2 | 0 | 21
Fc1ccc(-c2csc(=S)[nH]2)cc1 | 7 | 1 | -6 | 19* | 1
O=C(O)C[C@H]1C[C@H]2c3cc(NS(=O)(=O)c4ccccc4)ccc3O[C@H]2[C@@H](CO)O1 | nt | nt | nt | -3 | nt
O=C(O)c1ccc(/C=N/NC(=S)NCCN2CCOCC2)cc1 | 1 | -5 | -4 | 11* | 46*
Cc1ccc(N=Cc2ccc(N(C)C)cc2)cc1 | 4 | 0 | -7 | nt | 39*
COP(=O)(OC)c1nc(-c2cccc3ccccc23)oc1NCc1ccccc1 | -6 | 192* | -2 | nt | 16
COCC(=O)Nc1ccc2c(c1)C(=O)N(C)C[C@H](OC)[C@H](C)CN(C(=O)CC1CC1)[C@@H](C)CO2 | nt | nt | nt | 0 | nt
O=[N+]([O-])c1ccc(N=NNc2ccccc2)cc1 | -13 | 78* | nt | nt | 11
CC1Oc2ccccc2C=C1/C=N\NC(=O)c1cccnc1 (stereo unspecified) | 7 | 6 | -10 | 1 | 48*
O=C(C[C@H]1C[C@@H]2c3cc(NC(=O)c4cccnc4)ccc3O[C@@H]2[C@@H](CO)O1)NCc1ccc(Oc2ccccc2)cc1 | nt | nt | nt | -1 | nt
COc1cc(/C=N/NC(=O)c2cc(-c3ccco3)nc3ccccc23)cc(OC)c1O | -1 | -2 | -3 | -1 | 47*
Cn1cc(S(=O)(=O)CC(=O)N2CCCc3ccccc32)c2ccccc21 | 1 | 0 | -5 | 11* | 6
CCCCC(=O)Nc1ccc(C(=O)NNC(=S)NC(=O)c2ccccc2[N+](=O)[O-])cc1 | -5 | 0 | 0 | 0 | 38*
COCCNC(=O)C[C@@H]1CC[C@H](NS(=O)(=O)c2ccc(C)cc2)[C@@H](CO)O1 | nt | nt | nt | 0 | nt
Oc1[nH]c2ccccc2c1C=NCC1CCCO1 (stereo unspecified) | 3 | -2 | -3 | nt | 35*
Cc1ccc(-c2c(C#N)c(N)n3c(nc4ccccc43)c2C#N)cc1 | 6 | 119* | 0 | nt | 12
Cc1cccc(C)c1NS(=O)(=O)c1cc2c3c(c1)CC(=O)N3CCC2 | 4 | 3 | -5 | -1 | 8
CC(C)NC(=O)N(C)C[C@@H]1Oc2ncc(C#CC3CCCC3)cc2C(=O)N([C@@H](C)CO)C[C@H]1C | nt | nt | nt | -2 | nt
C[C@@H]1CN([C@H](C)CO)C(=O)Cc2cc(NC(=O)CCC(F)(F)F)ccc2O[C@@H]1CN(C)C(=O)Nc1ccc2c(c1)OCO2 | nt | nt | nt | -1 | nt
COc1ccc(CNCCc2ccc3c(c2)OCO3)cc1Br | 6 | -1 | -3 | 11* | -6
C[C@H](NC(=O)C[C@H]1C=C[C@@H](NC(=O)CN2CCOCC2)[C@@H](CO)O1)c1ccccc1 | nt | nt | nt | 0 | nt
CCn1cc(C(=O)O)c(=O)c2cc(F)c(N3CCNCC3)cc21 | -4 | 55* | nt | nt | 27
Cc1ccc(S(=O)(=O)Nc2ccc(-c3nc4ccc(C)cc4s3)cc2)cc1 | 2 | 183* | -1 | 1 | 10
O=C(C[C@@H]1C=C[C@H](NS(=O)(=O)c2ccc(F)cc2)[C@@H](CO)O1)N1CCC(Cc2ccccc2)CC1 | nt | nt | nt | -1 | nt
Cc1cc(C(=O)Nc2cccc3c2O[C@@H](CN(C)CC2CC2)[C@@H](C)CN([C@@H](C)CO)C3=O)n(C)n1 | nt | nt | nt | 1 | nt
SMILES | Y pestis TopoI | FBA Mtb inh | PrPC TRFRET | TcdB GH inh | GDH-TPI counter
Cn1c2ccc(Br)cc2c2nnc(SCC(=O)O)nc21 | -3 | -1 | -13 | -1 | 31*
N#C/C(=C/c1ccc(Br)o1)C(N)=O | -4 | 0 | -1 | nt | 45*
COc1ccccc1S(=O)(=O)N[C@@H]1C=C[C@H](CC(=O)NCc2cccc(F)c2)O[C@@H]1CO | nt | nt | nt | -1 | nt
COc1cc2c(cc1OC)-c1cc(OCc3ccccc3Cl)nc(=O)n1CC2 | 0 | 99* | 0 | nt | 29
Cc1cccn2c(=O)c(/C=C(\C#N)C(N)=O)c(N3CCN(Cc4ccc5c(c4)OCO5)CC3)nc12 | -2 | 33* | -15 | 0 | 16
CCOC(=O)c1c[nH]c2ccc3ccccc3c2c1=O | 0 | -5 | -3 | 0 | 9
C=C(C)COc1ccc2c(C)c(CC(=O)N3C[C@H]4C[C@@H](C3)c3cccc(=O)n3C4)c(=O)oc2c1 | 16 | 114* | 5 | 0 | 29
C[C@@H]1CN([C@H](C)CO)S(=O)(=O)c2ccc(-c3cncnc3)cc2O[C@@H]1CN(C)C(=O)c1cccc(F)c1 | nt | nt | nt | -1 | nt
C[C@H](CO)N1C[C@H](C)[C@H](CN(C)S(=O)(=O)c2ccccc2)Oc2ncc(-c3cccc(F)c3)cc2C1=O | nt | nt | nt | 0 | nt
COc1cc2c(cc1OC)-c1cc(NC3CCCC3)nc(=O)n1CC2 | 11 | 6 | -4 | nt | 27
C[C@@H]1CCCCO[C@@H](CN(C)C)[C@H](C)CN([C@@H](C)CO)C(=O)c2cc(NC(=O)c3ccccc3)ccc2O1 | nt | nt | nt | -1 | nt
CN(C)c1nc(-c2ccccc2)cc(C(F)(F)F)c1C#N | 9 | 7 | 7 | nt | -3
C/C=C/c1ccc([C@@H]2[C@H](CO)N(C(C)=O)C23CN(C(=O)NC2CCCC2)C3)cc1 | nt | nt | nt | -1 | nt
COc1ccc2c(c1)CC/C(=C\c1ccc(OC)c(Cn3cccn3)c1)C2=O | 13 | -2 | 9 | nt | 38*
COc1cc(/C=C/C(=O)OCC(=O)c2ccc[nH]2)ccc1O | 7 | 1 | 7 | 15* | 24
CN(C)CCNC(=O)c1cc2c(s1)-c1ccccc1OC2 | -7 | + | -12 | 1 | 32*
Cc1ccccc1NC(=O)c1cc2c(=O)n3cccc(C)c3nc2s1 | -2 | 3 | -2 | 0 | 16
C/C=C/c1ccc2c(c1)O[C@H](CN(C)Cc1ccc(F)cc1)[C@@H](C)CN([C@@H](C)CO)S2(=O)=O | nt | nt | nt | 1 | nt
O=C(C[C@H]1CC[C@@H](NC(=O)Nc2ccc3c(c2)OCO3)[C@H](CO)O1)NCc1ccccc1 | nt | nt | nt | -1 | nt
N#CC1=C2N=C(N)c3ccccc3N2C2=C(C(=O)CCC2)C1c1ccc(F)cc1 (stereo unspecified) | 0 | 0 | -9 | 1 | 12
Cc1cc(Cl)ccc1OC(C)C(=O)Nc1ccccc1N1CCOCC1 (stereo unspecified) | 63* | 2 | 20 | nt | 4
COc1ccc(NC(=O)N2C[C@H]3[C@@H](c4ccccc42)[C@H](CO)N3C(=O)C2CCCCC2)cc1 | nt | nt | nt | 0 | nt
Cc1ccc(S(=O)(=O)Nc2ccc3c(c2)CC(=O)N([C@H](C)CO)C[C@H](C)[C@@H](CN(C)C)O3)cc1 | nt | nt | nt | 0 | nt
O=C1OC(CN2CCOCC2)CN1N=Cc1ccc([N+](=O)[O-])o1 (stereo unspecified) | 0 | -1 | -37 | -2 | 32*
O=C(O)C[C@@H]1C[C@@H]2c3cc(NS(=O)(=O)c4ccccc4)ccc3O[C@@H]2[C@@H](CO)O1 | nt | nt | nt | 0 | nt
COc1ccccc1NC(=O)N[C@@H]1C=C[C@H](CC(=O)N[C@@H](C)c2ccccc2)O[C@H]1CO | nt | nt | nt | -1 | nt
COCCN1C=C(C(=O)OC)C(c2cc(Br)c(OC)c(OC)c2)C(C(=O)OC)=C1 | 11 | + | -8 | nt | 3
Cc1nn(-c2ccccc2)c(C)c1-c1cc(C(=O)N/N=C/c2ccc(O)cc2)[nH]n1 | -8 | 5 | 8 | 3 | 44*
